# Data from the OligoGym collection.
# Target: MIS12
# Test: pooled miR-30 sensor sort-seq; sequence = guide strand
# Conditions: shRNA
# Note: reference of the scale not given here.
row,Sequence,sensor-assay potency score (higher = more potent)
1,TTTATCTTCAGGAAGCAAGATG,-0.586
2,TAGATCCGAAGCATGCACGTTT,0.233
3,TAATGTTCTGTAGTTTTCTGGA,-0.154
4,TTTTTTGCTCTTCTAATTCTGC,-0.78
5,TTCAGTCTTGTACTTCTCCTGT,0.0481
6,TTGGTTTGAACAGTCACTGGTA,0.981
7,TCTCCTTACATTTATCTTCAGG,-1.19
8,TTGAAATGCAATGTAGATCCGA,0.852

# Target: MKNK2
# Test: as above
# Conditions: shRNA
row,Sequence,sensor-assay potency score (higher = more potent)
1,ATCAGCTCTAGGACGTTCCTGT,-0.0446
2,TTTGTTATGCAGAAAGTCCAAG,-0.811
3,TTGTCGGGGAACTCGTACTTGC,-1.05
4,TTGATGCAGGTCTGCACTCGGG,-1.43
5,TCCAGCTCGTTGAAGTGCCGGC,-1.11
6,TTGAGTTTGATGCCGCTGCCCA,-0.98
7,TTATGCAGAAAGTCCAAGGCGC,-0.181
8,TGATGCAGGTCTGCACTCGGGC,-1.01
9,TCAAACAGCATGTTCTGGCAGG,-0.787
10,TAGGACGTTCCTGTGTCCCTGG,0.366
11,TAGATGCTAGCCTCCTCGCTGA,-0.602
12,TTCCTCTGCAGGACCATGGGAG,-0.448

# Target: MLL
# Test: as above
# Conditions: shRNA
row,Sequence,sensor-assay potency score (higher = more potent)
1,TAAGACATGATCAACTACTTTG,-0.602
2,TTCTGTTGTAGGCAGCTGCTGA,-0.148
3,TTGTTTAAGACTCTTACTCTTC,-0.426
4,TATCTCTGGAACTAGATCCCAT,0.126
5,TTTTCGTCGTTCTAGATCCAAA,-1.11
6,TATACTTTTAGAATCTTTCTTC,0.988
7,TTACTCTTCTCAATCTTGCAGA,0.352
8,TTTGCTTAGAACTATTGCCATT,-1.46
9,TTAAAGTCCACTCTGATCCTGT,0.574
10,TTCTGCTTCACAATCCTCCTTA,0.726
11,TCGGTGTAGACTCTAATCGGGC,-1.36

# Target: MMADHC
# Test: as above
# Conditions: shRNA
row,Sequence,sensor-assay potency score (higher = more potent)
1,TTCTTCTGTGAAGCAGTCCCAT,-0.488
2,TGTATTGCACACTCTACTCTGG,0.407
3,TTTCACTTGATAAAGGTTCTGC,0.549
4,TTTCTTGTTCAACAGGTGCATC,-1.26
5,TTTGCCATTAGCTACTTCTGGA,-0.35
6,TAATTTCTTGTTCAACAGGTGC,-0.82
7,TTCTTCACTCCAAACAGTCATA,-1.24
8,TGAGGTGACAATCAAAACCTAT,-0.635
9,TTTTCTAAGAGCACTTCTCTTT,-0.6
